# According to PubChem BioAssay (NCATS):
# Values joined by “and” are separate entries in the source; they are usually repeats but may differ in a detail not shown here. Equal entries are not always repeated. Inconclusive results are not listed. Unmarked numbers belong to inactive results. Active and inactive are the calls of the source. The call rests on the fitted dose curve; in most records, active means well fitted cell-killing curve with a large enough effect; inconclusive means small, poorly fitted or top-dose-only effect, or effect the other way; inactive means no such curve, though single readings can be large or run the other way.
# Test: Cell Viability - LYMP2-005 (AID 967)
# Conditions: LYMP2-005 lymphoblastoid cell viability; series mostly up to 92.2 µM; activity change, negative = viability loss: at the top concentration
# From the text: NIH Chemical Genomics Center [NCGC]
# NIH Molecular Libraries Screening Centers Network [MLSCN]
# National Institutes of Environmental Health Sciences [NIEHS]
# National Toxicology Program [NTP]
# We have developed a 1536-well cell-based assay for quantitative high throughput screening (qHTS) against a number of cell lines to determine in vitro cytotoxicity of small molecules. This particular assay uses a human lymphoblastoid cell line (LYMP2-005) purchased from Coriell Institute for Medical Research.
# NCGC Assay Protocol Summary:
# The CellTiter-Glo luminescent cell viability assay (Promega) is a homogeneous method to measure the number of viable cells in culture. The end point readout of this assay is based on quantitation of intracellular ATP, an indicator of metabolic activity, using the luciferase reaction. Luciferase catalyzes the oxidation of beetle Luciferin to oxyluciferin and light in the presence of ATP. The luminescent signal is proportional to amount of ATP present.
# Using the CellTiter-Glo luminescent cell viability assay, the amount of cellular ATP was measured in the lymphoblastoid cell line with complete culture medium following compound treatment for 24 hours. The assay was performed in opaque white Kalypsys 1536-well plates. In the screen, tetraoctylammonium bromide was used as positive control. Library compounds were measured for their ability to cause acute toxicity in the cell line, as reflected by a decrease in intracellular ATP levels, in a concentration-dependent manner. […] AC50 values were determined from concentration-response data modeled with the standard Hill equation.
# qHTS protocol for CellTiter Glo lymphoblastoid cellular assay
# [Step] [Parameter] [Value] [Description]
# 1. Reagent; 5 uL; 2500 lymphoblastoid cells/well
# 2. Time; 5 hr; 37 C incubation
# 4. Controls; 23 nL; Tetraoctylammonium bromide 6.4pM to 92 uM
# 5. Time; 24 hr; 37 C incubation
# 6. Reagent; 5 uL; CellTiter Glo reagent
# 7. Time; 30 min; Room Temperature
# 8. Detection; Luminescence; Viewlux plate reader
# Keywords: cell viability, cytotoxicity, lymphoblastoid cell line, luminescence, NTPHTS, NTPHTS_NCGC, NIEHS, DSSTox, MLSMR, MLSCN, NIH Roadmap, qHTS, NCGC
# Potency means the concentration at half of the fitted maximal effect.
SMILES,Potency,"activity change, negative = viability loss"
[Cl-].[Cl-].[Hg+2],501 nM (active),–
CCOC(=O)c1ccccc1C(=O)OCC,inactive,–
O=[N+]([O-])c1ccccc1,–,6.47%
[O]=[Cd],–,16.2%
COC1=CC(=O)O[C@@H](/C=C/c2ccccc2)C1,–,-3.44%
COc1ccc2c(c1OC)C(=O)OC2C1c2cc3c(cc2CCN1C)OCO3 (stereo unspecified),–,-26.7%
[O]=[Cr](=[O])([OH])[O][Cr](=[O])(=[O])[OH],10 µM (active) and 15.8 µM (active),–
O=C1CCO1,–,11.1%
NNC(N)=O,–,-2.21%
O=Cc1ccco1,–,3.33%
O=C1C=CC(=O)C=C1,–,8.67%
O=C(O)C(Cl)(Cl)Cl,inactive,–
ClC=C(Cl)Cl,–,11.7%
ClC(Cl)(Cl)Cl,inactive,–
C[C@H]1CCC[C@H](O)CCCCCc2cc(O)cc(O)c2C(=O)O1,–,-24.9%
O=C1C2CC=CCC2C(=O)N1SC(Cl)(Cl)Cl (stereo unspecified),12600 nM (active),–
O=C/C=C/c1ccccc1,inactive,–
C=CCN=C=S,–,10%
Oc1cc(Cl)c(Cl)cc1Cl,–,20.2%
CCCCCCCCOC(=O)c1ccccc1C(=O)OCCCCCCCC,–,16.3%
CC(C)CCON=O,–,-6.8%
C[C@]12CCC(=O)C[C@@H]1CC[C@@H]1[C@@H]2CC[C@]2(C)[C@@H](O)CC[C@@H]12,–,-18.1%
O=[N+]([O-])c1ccc(F)c([N+](=O)[O-])c1,–,2.29%
S=C=S,–,-29.5%
Clc1ccccc1Cl,–,5.93%
O=CC=O,–,-12.4%
